About 8,600 (12%) of roughly 69,000 compounds showed an effect of 50% or more. Only a selection was taken, and strong results are over-represented in it overall.
These compounds were tested on Plasmodium berghei (assay: Screen against P. berghei liver stage (PbLuc), transformed with Luciferase, at 10uM). Conditions: tested at 10 uM.
Type: functional, HepG2

| SMILES | INHIBITION |
| --- | --- |
| Cc1cc(CN(C)CCC(O)c2ccccc2)nn1C (stereo unspecified) | -3.3% |
| Cn1nnc2c(N3CC(C(=O)NCc4ccccc4F)C3)ncnc21 | 15.7% |
| COCCN(Cc1sccc1C)C(=O)c1c(O)cccc1F | -15.6% |
| Cc1ccc(N2CCN(c3ccccc3C)CC2C)nn1 (stereo unspecified) | 59.9% |
| Cc1cncc(C2CCCN(C(=O)c3cnco3)C2)n1 (stereo unspecified) | 39.7% |
| O=c1c(Cc2ccccc2)c(O)ccn1CCc1ccccc1 | 56.2% |
| COCCNC(=O)Nc1cccc(COCCOC(C)C)c1 | 18.6% |
| Cc1ncsc1CN1C[C@H](NC(=O)C2CCOCC2)[C@@H](C(C)C)C1 | 75.4% |
| Cn1cnc2c1C(COCC1CCOCC1)CN(C(=O)c1ccoc1)C2 (stereo unspecified) | 40.4% |
| Cc1cc(-c2cnc(N3CCN(C)CC3)nc2C(C)C)on1 | 47.95% |
| O=S1(=O)c2cccnc2OC(Cc2ccccc2)CN1CC1CC1 (stereo unspecified) | 24.5% |
| COc1ccc(NC2CCc3c2[nH]c(=O)n(C2CCCCC2)c3=O)cc1 (stereo unspecified) | 78.4% |
| c1ccc(Cn2cc3c(n2)C(CNCC2CCOCC2)OCC3)nc1 (stereo unspecified) | -7.7% |
| Cn1ccnc1C1CCCN(C(=O)c2ccc3nccnc3c2)C1 (stereo unspecified) | 6.11% |
| COCCn1c2c(ccc1=O)CC(NS(C)(=O)=O)CC2 (stereo unspecified) | 58.6% |
| CCC(NC(=O)C1CCN(S(=O)(=O)N(C)C)CC1)c1ccc(C)c(C)c1 (stereo unspecified) | 21.8% |
| CN(C)CCn1c(=O)oc2ccc(NC(=O)N3CCCCCC3)cc21 | 17.5% |
| CNc1ncc(CN(C)C(=O)c2cccc(CC3CCNCC3)c2)cn1 | 19.1% |
| CC(C)Cc1cc(C(=O)NCC2CCCN(Cc3ccco3)C2)on1 (stereo unspecified) | -63.8% |
| CN(CC(N)=O)CC(=O)N1CC=C(c2ccccc2)CC1 | -46.4% |
| O=C(c1ccnnc1)N1C[C@@H]2OCCN(CCN3CCCC3)[C@@H]2C1 | 11.9% |
| COCC(=O)NC(CC(C)C)c1nc2cccnc2n1C (stereo unspecified) | -0.232% |
| O=C(O)c1ccccc1C1CCN(Cc2ccc(-c3cc[nH]n3)o2)C1 (stereo unspecified) | 9.16% |
| Cc1cccc(OCCC(=O)N2CCCN(CC(N)=O)CC2)c1C | 55.9% |

| SMILES | INHIBITION |
| --- | --- |
| Cc1ccc(CN2CC[C@@H]3[C@@H]2CCN3C(=O)Cc2cccs2)o1 | 93.7% |
| CS(=O)(=O)N[C@@H]1COC[C@@H]2CN(Cc3ccco3)C[C@@H]21 | 18.4% |
| CCc1nccn1-c1cccc(C2CCCN2S(=O)(=O)N(C)C)n1 (stereo unspecified) | 36.7% |
| Cc1csc(C(C)(C)NCCOc2ccc(CC#N)cc2)n1 | 58.1% |
| O=C(NCCn1ccnc1)N1CCN(Cc2ccsc2)CC1 | 19.5% |
| O=C(NS(=O)(=O)c1cccnc1)C1CC(c2ccccc2)=NO1 (stereo unspecified) | 28.7% |
| Cc1ccc(CN2CCC3(CC2)CC(N2CCN(C)CC2)CO3)s1 (stereo unspecified) | 47.4% |
| CCc1nc(CN2CCCN(C(=O)COCC3CC3)CC2)cs1 | 54.3% |
| N#Cc1cccc(NC(=O)N[C@H](CO)c2ccccc2)c1 | 18.5% |
| COc1cccc(CNc2c(C)cnc3c2c(=O)n(C)c(=O)n3C)c1 | 48.1% |
| Cc1cccc(CN2Cc3ncn(C)c3C(COCC(=O)N(C)C)C2)n1 (stereo unspecified) | -10.3% |
| O=C(NC1CC1)[C@@H]1CCO[C@@H]2CCN(Cc3ccsc3)C[C@H]21 | 27.3% |
| CC(=O)N(Cc1ncc(C)o1)C1CCN(CCc2cccs2)C1 (stereo unspecified) | 12.7% |
| CCCc1cncnc1N1CCC(NCCc2ccc(O)cc2)CC1 | 49.9% |
| O=C(CC1CC1)N1CCC2(COCc3cnc(-c4cccnc4)nc32)C1 (stereo unspecified) | 42.1% |
| COCCN1C[C@H](NC(=O)CCC(F)(F)F)[C@@H](C(C)C)C1 | 30.9% |
| Cc1nonc1CN1CC[C@@](O)(C2CCC2)[C@H](C)C1 | 21.9% |
| O=C(c1cc(-n2cccn2)ccn1)N1CCOc2ncccc21 | 30.5% |
| O=C(COCc1nc(-c2ccncc2)no1)N1CCCCC1 | -19.7% |
| Cn1ncc(C(=O)OCC2CCN(c3ccccc3)C2)c1C(F)F (stereo unspecified) | 9.96% |
| CC(C)[C@@H]1CN(C(=O)C2(c3ccccc3)CCN(C)CC2)C[C@H]1N(C)C | 39.4% |
| O=C(CCc1ccccc1)N1CCn2cc(CN3CCCC3)nc2C1 | 41.4% |
| Cc1noc(CNC(=O)C(C)(C)NC(=O)OC(C)(C)C)n1 | 22% |
| NCC(=O)N1CCCC(c2ccnc(Nc3cnccn3)n2)C1 (stereo unspecified) | 18.9% |

| SMILES | INHIBITION |
| --- | --- |
| O=C(NCCO)NC(c1ccccc1)c1ccc2c(c1)CCCO2 (stereo unspecified) | 22.6% |
| O=C([C@H]1CC[C@@H]2[C@@H](CCN2C2CCOCC2)O1)N1CCOCC1 | 25.6% |
| c1cncc(COc2ccccc2CNC2CCc3ncnn3C2)c1 (stereo unspecified) | -4.823% |
| COC(C(=O)NC1CC1)c1ccccc1 (stereo unspecified) | -35.9% |
| COCCNC(=O)c1cc(OC)ccc1Br | -85% |
| COc1ccccc1CCNC(=O)NCC(=O)Nc1cccnc1 | -21.8% |
| O=C(Nc1ccccn1)NC1CCN(c2ccccc2OC(F)F)C1 (stereo unspecified) | 67.8% |
| CN1CCS(=O)(=O)[C@@H]2CCN(C(=O)CC(C)(C)C)CC[C@@H]21 | 35.8% |
| Cc1ccc(C(=O)NCC(O)c2cccc(F)c2)c(=O)[nH]1 (stereo unspecified) | 52.5% |
| Clc1ccccc1C1(c2ccnc(C3CC3)n2)CCNCC1 | 44.1% |
| CN(CCCc1cnn(C)c1)C(=O)C1CCCN(C2CCCC2)C1 (stereo unspecified) | 37.6% |
| O=C(Cc1ccccc1)C1CCCN(Cc2cncn2C2CCCC2)C1 (stereo unspecified) | 69% |
| CCC1c2cccn2CCN1C(=O)c1cc(OC)nc(OC)n1 (stereo unspecified) | 19.7% |
| Cc1ccc(CNC(=O)NC(C)CN2CCOCC2)s1 (stereo unspecified) | 14% |
| CC(C)c1ncc2c(n1)CN(Cc1noc(-c3ccccc3)n1)CC2 | 45.7% |
| CCOCC1CN(C(=O)CS(C)(=O)=O)Cc2cnn(C)c21 (stereo unspecified) | 19.5% |
| CN(C)c1nc2c(c(N3CCC4(CC3)CNC(=O)C4)n1)CCCC2 | 84.5% |
| COc1nc2c(cc1C(=O)N1CCCC1c1ccccn1)CCC2 (stereo unspecified) | 1.74% |
| c1cnc(-c2nn3c(CN4CCOCC4)nnc3s2)cn1 | 4.35% |
| CC(C#N)CN(C)C(=O)CCNC(=O)C(C)(C)C (stereo unspecified) | -6.91% |
| CN1CCN(C)C(c2nnc3ccc(C(=O)N4CCOCC4)cn23)C1 (stereo unspecified) | 8.03% |
| Cc1cc(C)c(CNC(=O)NCc2ccncc2)c(=O)[nH]1 | 37.9% |
| CCOCc1ccccc1NC(=O)NC1CCN(C2CCCC2)C1 (stereo unspecified) | 58.6% |
| Cc1cccc(CN2C[C@@H]3OCCN(C)[C@@H]3C2)n1 | -22.7% |

| SMILES | INHIBITION |
| --- | --- |
| Cn1cc(CNCC2Cn3nnc(-c4ccccc4)c3CO2)cn1 (stereo unspecified) | 62% |
| CC(C)Cn1cnc(S(=O)(=O)NCCc2nnc3ccccn23)c1 | 12% |
| O=C(Cc1ccsc1)N1C[C@@H]2OCCN(c3cnccn3)[C@@H]2C1 | 52.3% |
| Cc1c(NCCO)cccc1OC1CCCC1 | -64.6% |
| COCCN1CCc2c(cnc(-c3ccccc3)c2C(=O)O)C1 | 36.4% |
| COc1ncccc1CNC(=O)N1CCC(CNC(C)=O)CC1 | 0.266% |
| CC(C)CNC(=O)c1cc(C2CC2)nc2c1c(C1CCCN1)nn2C (stereo unspecified) | 30% |
| CCCn1cc(S(=O)(=O)N[C@H]2CN(CCO)C[C@@H]2C2CC2)cn1 | 92.1% |
| Cc1ccsc1CN(Cc1ccccn1)CC(O)CO (stereo unspecified) | 19.7% |
| Cn1cnc2c1CCN(Cc1c(Cl)ccc3cccnc13)C2 | -20.8% |
| CC(C)n1c(=O)[nH]c2cn(-c3ccc(Br)cc3)c(=O)n21 | -17.3% |
| Cn1cc(C2CN(C(=O)Cc3coc(-c4ccccc4)n3)CCO2)cn1 (stereo unspecified) | 53.9% |
| Cc1nn(CC(=O)NCc2cc3n(n2)CCCN(CC(C)C)C3)cc1Cl | 58.7% |
| N#CCCN(Cc1ccccn1)C(=O)c1cccc(CN2CCCC2)c1 | 61.8% |
| O=C(O)c1c(-c2ccoc2)ncc2c1CCN(C1CCOC1)C2 (stereo unspecified) | 21.6% |
| CC(=O)N1CCCC(c2ccc(Nc3nc(C)cc(C)n3)cn2)C1 (stereo unspecified) | 33.5% |
| CN(C)CCNC(=O)c1ccc2c(-c3nccs3)noc2c1 | -33% |
| Cc1nc(CN2C(=O)CC[C@@H]3[C@H]2CCN3C2CCOCC2)cs1 | 50% |
| O=S(=O)(C1CC1)N1CC[C@@H](OCC2CC2)[C@@H]1Cc1ccncc1 | 47.5% |
| CCC(C)NC(=O)CCn1ccc(C)n1 (stereo unspecified) | -5.77% |
| CN(Cc1cccs1)C(=O)CN(C)C1CCc2ccccc21 (stereo unspecified) | 47.4% |
| Cc1cccc2sc(NC(=O)CN3CCCC4(CC3)CNC(=O)O4)nc12 (stereo unspecified) | 38.7% |
| CC(C)CN1C(=O)C2(CCN(CC3CCOCC3)C2)c2ccccc21 (stereo unspecified) | 71.9% |
| Cc1cccc2cc(CO)c(N3Cc4cnc(C(C)(C)C)nc4C3)nc12 | 91.2% |

| SMILES | INHIBITION |
| --- | --- |
| Cc1cccc(C(C(=O)NCc2nc(-c3cccnc3)no2)N(C)C)c1 (stereo unspecified) | 15.3% |
| Cc1c(C(=O)NCC(C)C)nnn1-c1cccc2c1CCN(C)C2 | 56.1% |
| CC(C)c1ncncc1C(=O)NCCN1CCCCCC1 | 35.4% |
| Cc1ccccc1C(=O)Nc1cnn(CCN2CCOCC2)c1 | -21.3% |
| Cc1noc(C)c1C(=O)N1CCCC(c2cc(C(F)(F)F)[nH]n2)C1 (stereo unspecified) | -27.9% |
| CN(C)CCN1CCC2(CCN(C(=O)c3cccc(F)c3)CC2)C1=O | 0.112% |
| Cc1noc(C(C)C)c1C(=O)NCCN1CCOCC1 | -31.8% |
| CN(CC1COc2ccccc2O1)C(=O)CCn1cncn1 (stereo unspecified) | 44.05% |
| c1ccc2oc(CCCN3CCCCC3Cn3cncn3)nc2c1 (stereo unspecified) | -41.1% |
| CNc1ccc(C2CN(c3nc(C)cc(C)n3)CCO2)nc1 (stereo unspecified) | -7.9% |
| CN1C(=O)Cc2cc(-c3csc(CCN4CCOC4=O)n3)ccc21 | 19.2% |
| CCOC(=O)CN(CC(F)(F)F)C(=O)c1nc(C)n2ccccc12 | 22.3% |
| c1cnc2c(c1)cc([C@@H]1CCCO1)n2CCN1CCOCC1 | 0.301% |
| Cc1cccc(-c2cc(C(=O)O)sn2)c1 | -12.1% |
| Cc1nnc(C2CCN(C(=O)c3cnc4ccccc4n3)CC2)s1 | 31.2% |
| CCN1CC2(CNCCN(C(=O)Nc3ccccc3)C2)CC1=O (stereo unspecified) | -80% |
| CC(C)Nc1cccc(CC2CCN(S(C)(=O)=O)CC2)n1 | 41.2% |
| Cc1c(C(=O)NCC(C)C)nnn1-c1cccc2c1CCN(C(C)C)C2 | 38% |
| Cc1ccc(C(=O)N2C[C@@H](OCC3CCOCC3)[C@H]3OCCC[C@H]32)o1 | 41.5% |
| CNc1nc2c(s1)C(c1c(F)cccc1Cl)CC(=O)N2 (stereo unspecified) | 3.95% |

Reference: ChEMBL document CHEMBL4513216, “Probing the Open Global Health Chemical Diversity Library for Multistage-Active Starting Points for Next-Generation Antimalarials” (ACS Infect Dis, 2020)
